Assay results as given in the supplement of paper PMC12636033.
± gives the standard deviation of the averaged measurements. In all, about 33,000 sequences were measured (“E-score (rank enrichment, -0.5 to 0.5)”: median about -0.0068, highest 2% from about 0.24 on). Shown is part of a subset that was picked to be rich in the highest values.

system: muMax20 (Max(13-93) K31hArg/K57hArg, M65Nle); assay: PBM 8-mer E-score (E-score (rank enrichment, -0.5 to 0.5)); higher = stronger preferential binding
Method: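 Protein binding microarray (universal PBM chip covering all 10-mers in fixed probe flanks) with chemically synthesized human Max(13-93) bHLH-LZ analogs (not full-length Max) bearing noncanonical residues (hArg, Tha, Aib, Nle at 65) and aromatic Cys staples. Read-out per 8-mer (and its reverse complement): E-score (rank-based enrichment, -0.5 to 0.5) and Z-score of median probe intensity.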

Row | Sequence | PBM 8-mer E-score
1 | CCACATGA | 0.225 ± 0.1
2 | GTGGCACA | 0.137 ± 0.017
3 | CCGTTTGA | -0.202 ± 0.057
4 | TATGGTAA | 0.108 ± 0.0077
5 | ACCAATCT | -0.0171 ± 0.067
6 | ACAAAGCG | 0.0741 ± 0.0089
7 | ACCATGTC | 0.0641 ± 0.067
8 | CTAATAAA | 0.163 ± 0.024
9 | TATACACA | 0.234 ± 0.038
10 | AATGAATT | 0.238 ± 0.013
11 | ATATAAAG | 0.189 ± 0.0027
12 | CAGGCTTC | -0.0969 ± 0.0043
13 | CCCATGGC | -0.167 ± 0.041
14 | ATAAAAAA | 0.189 ± 0.02
15 | ACTTTAGC | -0.00298 ± 0.1
16 | TCCACGCA | 0.0588 ± 0.069
17 | GATTAAGA | 0.119 ± 0.07
18 | CACTTGCC | 0.168 ± 0.14
19 | CATGTGCA | 0.292 ± 0.063
20 | GCATCATA | 0.274 ± 0.019
21 | ATACCCCG | -0.0795 ± 0.096
22 | CTCCCGAC | -0.0892 ± 0.047
23 | ATGTGTTC | -0.0235 ± 0.019
24 | TCGGGTAA | 0.00741 ± 0.027
25 | TTATTAAA | 0.142 ± 0.044

Row | Sequence | PBM 8-mer E-score
26 | GAGGAGCC | -0.1 ± 0.084
27 | ATGGATAA | 0.163 ± 0.05
28 | CACATATA | 0.325 ± 0.081
29 | CCTTTACC | 0.023 ± 0.2
30 | GCACCCGA | -0.265 ± 0.009
31 | CTGTCACA | 0.00831 ± 0.13
32 | GCATTACA | 0.142 ± 0.017
33 | AAAAATTT | 0.164 ± 0.0071
34 | ACCATATG | 0.159 ± 0.02
35 | CATACACG | 0.166 ± 0.029
36 | ATGACACA | 0.156 ± 0.0051
37 | CTATGCCA | 0.0539 ± 0.12
38 | CATAGTAA | 0.163 ± 0.055
39 | ATGCATCA | 0.276 ± 0.059
40 | ATGCAACC | 0.225 ± 0.014
41 | GACGCTAA | -0.13 ± 0.072
42 | GAGCATGC | 0.217 ± 0.12
43 | AGGTGACG | -0.141 ± 0.091
44 | ACGAGCAG | -0.0192 ± 0.02
45 | ATTAAGTG | 0.148 ± 0.031
46 | GTAGACTA | -0.0707 ± 0.066
47 | AATAAAAG | 0.281 ± 0.011
48 | GATAAAGA | 0.195 ± 0.048
49 | ATCTGTAC | 0.157 ± 0.1
50 | ATAACACA | 0.186 ± 0.067

Row | Sequence | PBM 8-mer E-score
51 | GACCACGC | 0.121 ± 0.055
52 | GCGTGTTA | 0.195 ± 0.089
53 | ATACACAG | 0.0766 ± 0.089
54 | CCTTAACC | -0.159 ± 0.009
55 | GCAGCCAC | -0.0591 ± 0.03
56 | CATTAACA | 0.22 ± 0.1
57 | ATTAGTAC | 0.0781 ± 0.08
58 | ATTGTGGA | 0.0503 ± 0.16
59 | CCAGAACA | 0.162 ± 0.0036
60 | GGAAATAA | 0.154 ± 0.013
61 | TACTTCTA | 0.272 ± 0.091
62 | CTACTACA | 0.146 ± 0.08
63 | CCGTTAAA | -0.00804 ± 0.013
64 | CAGACAGA | -0.0661 ± 0.06
65 | CGCGAACC | -0.2495 ± 0.00081
66 | TACACATA | 0.245 ± 0.037
67 | ACGTGTGG | 0.227 ± 0.071
68 | GAATAAAA | 0.0698 ± 0.033
69 | ATACAACG | 0.203 ± 0.026
70 | CAATGTAC | 0.115 ± 0.019
71 | TGAATCCA | 0.0507 ± 0.048
72 | CCAAATAC | 0.13 ± 0.031
73 | CGGCCACC | -0.305 ± 0.094
74 | ATTATGTG | 0.164 ± 0.049
75 | TTAATTAA | 0.324 ± 0.12

Row | Sequence | PBM 8-mer E-score
76 | CTTTCAAA | 0.267 ± 0.044
77 | AACGTGAC | 0.155 ± 0.0051
78 | AGATTCGG | -0.118 ± 0.032
79 | GACACCAA | -0.0812 ± 0.037
80 | AACAATTC | 0.127 ± 0.014
81 | GTAGAATA | 0.235 ± 0.044
82 | CATGTGAG | 0.216 ± 0.059
83 | GTATGATA | 0.323 ± 0.069
84 | GCACGTGA | 0.392 ± 0.1
85 | ACTATGGC | -0.0571 ± 0.07
86 | ATCGCAAT | 0.0576 ± 0.054
87 | CGATGTGA | -0.012 ± 0.0036
88 | CAATTCCA | -0.00806 ± 0.02
89 | GAAGAGTC | 0.089 ± 0.11
90 | ATAAGAGG | 0.0841 ± 0.026
91 | CAAGGCCG | -0.0484 ± 0.016
92 | GTCTATAA | 0.181 ± 0.04
93 | CATTGCGG | -0.148 ± 0.13
94 | AGCCTGCA | 0.0231 ± 0.12
95 | ACCTATGA | -0.136 ± 0.034
96 | ACGTATCA | 0.243 ± 0.11
97 | ATATTACC | 0.244 ± 0.0062
98 | AAACTATA | 0.192 ± 0.05
99 | CTAATCAG | -0.0349 ± 0.028
100 | CTACGATA | 0.082 ± 0.02

Row | Sequence | PBM 8-mer E-score
101 | AAGCTGTA | 0.111 ± 0.038
102 | ACGCGTGG | 0.183 ± 0.12
103 | ATACTAAA | 0.242 ± 0.038
104 | CGCACTCA | -0.0736 ± 0.0069
105 | TAAATGTA | 0.285 ± 0.01
106 | ACGTGATG | 0.294 ± 0.05
107 | GGCAGAAA | 0.135 ± 0.072
108 | ATACATAT | 0.254 ± 0.075
109 | ACCTATAT | 0.265 ± 0.0044
110 | CTTCGCAC | 0.163 ± 0.037
111 | ATAGCGTA | -0.019 ± 0.055
112 | GAAGAAAA | 0.119 ± 0.022
113 | ATTGTATG | 0.139 ± 0.039
114 | CACATAAA | 0.2193 ± 0.00038
115 | ACGTATCG | -0.00982 ± 0.017
116 | AAGATATC | 0.155 ± 0.027
117 | ATTGACCG | 0.0179 ± 0.099
118 | GATTGTAA | 0.0589 ± 0.011
119 | GAGCCCTA | -0.14 ± 0.018
120 | GCTTGCAA | 0.0886 ± 0.032
121 | ACTAATAT | 0.199 ± 0.0057
122 | AATTGGGC | 0.0726 ± 0.029
123 | AACAATAC | 0.319 ± 0.063
124 | AGATGTGG | -0.0064 ± 0.024
125 | AGGCCGTC | -0.184 ± 0.049

Row | Sequence | PBM 8-mer E-score
126 | ATCATAAG | 0.19 ± 0.028
127 | ACACCCGG | -0.144 ± 0.016
128 | ATCAAAAT | 0.0188 ± 0.1
129 | AGAATATC | 0.129 ± 0.027
130 | ATGTATAA | 0.268 ± 0.022
131 | ACCACCGC | -0.0018 ± 0.023
132 | ACGTGTGC | 0.297 ± 0.087
133 | CAATCGCG | -0.0427 ± 0.086
134 | ATGTTGTG | 0.145 ± 0.062
135 | ATTAGATG | 0.226 ± 0.051
136 | ACATCGTA | 0.101 ± 0.015
137 | ATAAAACA | 0.31 ± 0.025
138 | AGCTTGGG | -0.0797 ± 0.022
139 | ACATGAGT | 0.0854 ± 0.027
140 | GGGCGCCC | -0.131 ± 0.0098
141 | AATGCAAG | 0.0709 ± 0.08
142 | AGCATTCC | -0.123 ± 0.17
143 | ACAATAAA | 0.275 ± 0.025
144 | ACATGCAC | 0.185 ± 0.034
145 | ATGCGCAA | 0.0942 ± 0.019
146 | ACGGTGCT | -0.0206 ± 0.018
147 | ACATGTGC | 0.265 ± 0.089
148 | ACGCGTGC | 0.253 ± 0.042
149 | GTTTTACA | 0.0874 ± 0.0056
150 | CTTAGACC | -0.135 ± 0.073

Row | Sequence | PBM 8-mer E-score
151 | ATGTTTGA | 0.207 ± 0.051
152 | ACCACGCG | 0.3 ± 0.11
153 | AATTAAGA | 0.253 ± 0.013
154 | CACCAGGG | -0.137 ± 0.034
155 | TACGATAA | 0.247 ± 0.0037
156 | ATATACTC | 0.128 ± 0.077
157 | CTAATTAA | 0.0707 ± 0.041
158 | CGAGCCGA | -0.153 ± 0.036
159 | CTGAGCAG | -0.139 ± 0.067
160 | ATGCAACG | 0.251 ± 0.079
161 | GAGAGTCA | 0.0012 ± 0.088
162 | AACATGTG | 0.353 ± 0.042
163 | AAAGTCCG | -0.148 ± 0.0098
164 | CAATCGTA | 0.18 ± 0.038
165 | AACGCTAG | -0.145 ± 0.08
166 | GACCGTGC | -0.11 ± 0.054
167 | CGATGGAG | -0.153 ± 0.037
168 | ACACACGT | 0.338 ± 0.01
169 | ATAGAGCC | -0.106 ± 0.093
170 | AATACAAG | 0.137 ± 0.0018
171 | AGCACCCG | -0.159 ± 0.024
172 | AATTGTAA | 0.196 ± 0.011
